Laboratory results taken from the supplement of paper PMC6555819.

Key:
Experiment in all cases: PBM binding z-score (relative to random genomic background probes); higher = stronger binding; sequences stand for … in GC…GCGATTGACAGCGTAGAATGAAGG
[1] = test system: PPARg:RXRa IVT, anti-PPARg (NR concentration 270 nM, RXRa partner concentration 90 nM)
In short: (§1)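 The probes on custom Agilent 4×180K protein-binding microarrays were double-stranded, with 34-nt variable regions bearing direct-repeat seeds, single-nucleotide variants, half-site ablations and random human genomic background sequences. Incubation lasted 1 h with ligand-free nuclear receptor dimers in PBS pH 7.4, 2% milk, 0.02% Triton X-100, 1 mM DTT, 0.2 mg/mL BSA and 0.4 mg/ml salmon testes DNA. Antibodies against each partner (one per run) detected bound dimers, and fluorescence scans were regression-normalized. Binding z-scores take the random background probes as reference.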

[2] = test system: PPARg DBDmut:RXRa IVT, anti-PPARg (DBD mutation: PPARg1 K132A/R137A, NR concentration 270 nM, RXRa partner concentration 90 nM)
In short: as §1

[3] = test system: PPARg DBDmut IVT, anti-PPARg (DBD mutation: PPARg1 K132A/R137A, NR concentration 270 nM)
In short: as §1

[4] = test system: PPARg homodimer (NR concentration 180 nM)
In short: as §1

[5] = test system: PXR:RXRa (NR concentration 270 nM, RXRa partner concentration 90 nM)
In short: as §1

[6] = test system: PXR homodimer (NR concentration 270 nM)
In short: as §1

[7] = test system: RARa:RXR (NR concentration 270 nM, RXRa partner concentration 90 nM)
In short: as §1

[8] = test system: RARa homodimer (NR concentration 270 nM)
In short: as §1

[9] = test system: RARb homodimer (NR concentration 270 nM)
In short: as §1

[10] = test system: RARb:RXRa (NR concentration 270 nM, RXRa partner concentration 90 nM)
In short: as §1

Row | Sequence | PBM binding z-score [1] | PBM binding z-score [2] | PBM binding z-score [3] | PBM binding z-score [4] | PBM binding z-score [5] | PBM binding z-score [6] | PBM binding z-score [7] | PBM binding z-score [8] | PBM binding z-score [9] | PBM binding z-score [10]
1 | ATCGAAAGGTCAACGAGGTGAGTATACACCGTTT | 5.68 | 2.78 | 3.38 | 5.17 | 6 | 5.16 | 6.61 | 3.85 | 5.51 | –
2 | ATCGAAAGGTCATGAGGTGAGTATACAGAAAGGC | 5.59 | 2.8 | 3 | 4.69 | 5.71 | 0.933 | – | 3.7 | 5.04 | –
3 | CGTCAAAGGTCAAAGGTCAGTGAAGAGATGACGG | 6.51 | 2.46 | 1.92 | 4.68 | 7.37 | 1.83 | 9.15 | 3.92 | 6.09 | –
4 | CCTTAGGGGTCACTGACAGGTTATAGCATTTGGA | 5.5 | 1.68 | 2.53 | 4.49 | 6.32 | 0.503 | – | 2.05 | 4.99 | –
5 | CGTCCAAGGTCATAGGAGGTCAATGAAGACAGAT | 5.13 | 0.774 | 0.632 | 4.29 | 7.13 | 6.06 | 6.16 | 1.49 | 5.71 | –
6 | TGTCAAAGTTCAAAGGTGACGTAAGTATCCACAC | 5.07 | 1.7 | 1.53 | 5.33 | 6.34 | 5.43 | – | 2.52 | 4.05 | 5.36
7 | CAAACCAGGTCAAGAGGTCAAAGTCCGCTTCCCG | 6.81 | 3.85 | 3.15 | 8.14 | – | 3.35 | 8.42 | 3.47 | 5.59 | 5.6
8 | CGTCCAAGGTCTAGGTCAGTGAAAGAGACTCGAA | 1.61 | -1.11 | -1.28 | 0.763 | – | -0.179 | 0.514 | 0.0377 | 2.38 | 2.48
9 | AGTCAAAGGTCATCTAGGTAACGTAAGATATGCT | 6.77 | 2.25 | 1.94 | 3.75 | 5.44 | 1.34 | 6.03 | 2.2 | 5.29 | –
10 | CAAACGAGGTCAAGAGGTCAAAGTCCGCTTCCCG | 7.14 | 1.86 | 1.69 | 5.31 | – | 6.05 | 8.32 | 2.73 | 6.42 | –
11 | GGAACGAGGTCATTCGAGTTGATAGCATGGCGAT | 5.89 | 0.79 | 0.0541 | 1.95 | – | 7.74 | 5.14 | -0.0279 | 3.81 | 4.9
